Inconclusive results are not listed. Active and inactive are the calls of the source. How the source made its calls: active means hit-call score of the fitted dose curve at least 0.9, where 1 is the maximum; inconclusive means response in the unintended direction; inactive means score below 0.9.
Molecular target: human RAR-related Orphan Receptor gamma (RORg), RORC (gene 6097) (UniProt P51449)
Assay: ATG_RORg_TRANS: Attagene TRANS-FACTORIAL HepG2 Assay for human RAR-related Orphan Receptor gamma (RORg) (AID 2283011)
In short: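 Readout: reporter transcript induction (RT-PCR, fluorescent primer extension, capillary electrophoresis) after 24 h compound exposure of transiently transfected HepG2 cells carrying a RORg-Gal4 chimera and GAL4-UAS reporters; DMSO served as baseline, with increasing signal fitted.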

Sequence of human RAR-related Orphan Receptor gamma (RORg), RORC (gene 6097) (P51449 whole entry, looked up): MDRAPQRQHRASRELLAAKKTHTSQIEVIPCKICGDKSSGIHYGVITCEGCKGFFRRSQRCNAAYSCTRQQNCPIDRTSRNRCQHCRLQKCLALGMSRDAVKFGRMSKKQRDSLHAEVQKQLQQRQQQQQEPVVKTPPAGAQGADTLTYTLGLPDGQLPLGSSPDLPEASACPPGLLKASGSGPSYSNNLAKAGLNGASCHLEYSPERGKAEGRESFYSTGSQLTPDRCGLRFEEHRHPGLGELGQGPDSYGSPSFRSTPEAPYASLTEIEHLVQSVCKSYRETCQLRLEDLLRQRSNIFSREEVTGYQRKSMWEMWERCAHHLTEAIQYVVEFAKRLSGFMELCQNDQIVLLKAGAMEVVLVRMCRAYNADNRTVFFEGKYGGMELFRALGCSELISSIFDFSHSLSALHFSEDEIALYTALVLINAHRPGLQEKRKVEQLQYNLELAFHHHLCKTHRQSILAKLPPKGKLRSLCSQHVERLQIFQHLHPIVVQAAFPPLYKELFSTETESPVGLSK

outcome, inactive:
C=CCN(CC=C)CC=C
[Cl][Au]([Cl])[Cl]
COC(C)(C)CCO
Cc1ccc(OC(=O)c2ccccc2O)cc1
COc1ccc(N=Nc2cc(C)c(N=Nc3ccc(S(=O)(=O)O)cc3)cc2OC)cc1
CCN(CCC#N)c1ccc(N=Nc2ccc([N+](=O)[O-])cc2)cc1
CC(=O)CC(=O)Nc1ccc(C)cc1C
Cc1c(C2(c3cc(Br)c(O)c(Br)c3C)OS(=O)(=O)c3ccccc32)cc(Br)c(O)c1Br
CCOc1ccc(NC(=O)CC(C)=O)cc1
[O-]n1ccccc1=S.[O-]n1ccccc1=S.[Zn+2]
COCCOCCOCCO
COc1cc(C(C)C)ccc1C
Brc1ccc(Br)c(Br)c1
OCC#CCO
CC(C)OCCO
CC(C)=CCCC(C)CC(=O)O (stereo not drawn)
CCCCCCCCCC(=O)OC
C=C(C)C(=O)OCCOC1CC2CC1C1C=CCC21 (stereo not drawn)
CS(C)=O
CCCC(=O)OCCc1ccccc1
CCOc1ccc(NC(=O)CC(C)O)cc1 (stereo not drawn)
CC=CC=CCOC(=O)C(C)C
CCCCC1(COC(=O)CCC(=O)O)C(=O)N(c2ccccc2)N(c2ccccc2)C1=O
CC(Oc1cc(Cl)ccc1Cl)C(=O)O (stereo not drawn)
CCOC(=O)C1OC1c1ccccc1 (stereo not drawn)
CCCN(CCC)S(=O)(=O)c1ccc(C(=O)O)cc1
CC1CCC(C(C)C)C(O)C1 (stereo not drawn)
COCCOC(=O)c1ccccc1C(=O)OCCOC

— PubChem BioAssay (EPA / NIEHS)
